# Assay results published in ChEMBL document CHEMBL3988442, “University of Dundee, Small-Polar-MMV Screening Library” (2021).
# Hit rate of the full screen: of about 48,000 compounds, about 13,000 (27%) showed an effect of 50% or more. The list shows a part of the results.
# System: Wolbachia pipientis
# Assay: Anti-Wolbachia Cell-Based Screen
# Format: functional
# Parameters: scale not given: in the data most compounds retested in dose-response had high values
# Conditions: 5 µM
row,SMILES,Percent Effect
1,C[C@H](O)CNc1cc(-c2ccncc2)ncn1,115%
2,CN(C)c1ncccc1CNS(=O)(=O)c1c(F)cccc1F,108%
3,COc1cc(F)c(C(=O)NCc2ccon2)c(F)c1,-19.7%
4,CCOc1cccc(COC(=O)c2ccc(Cl)cn2)n1,-10.12%
5,CCc1nc(CN2CCCN(C(=O)C(C)n3cncn3)CC2)cs1 (centres undefined),-3.687%
6,Cc1nc(N(C)C2CCCCC2)ncc1C(C)NC(=O)c1cccnc1 (centres undefined),7.363%
7,CCOCCOC(C)C(=O)Nc1ccc2ccn(CCN(C)C)c2c1 (centres undefined),3.941%
8,Cc1nc(C2CCCN(C(=O)CO)C2)cc(N2CCOCC2)n1 (centres undefined),-8.444%
9,CS(=O)(=O)N1CC[C@H]2O[C@H](C(=O)NCCc3ccccn3)CC[C@H]21.O=C(O)C(F)(F)F,2.249%
10,CN(C)c1nc2n(c(=O)n1)CCN2C(=O)Nc1ccccc1,0.604%
11,Cc1noc(C)c1CN1CCC[C@]2(C[C@@H](Oc3ccccn3)CO2)C1.O=C(O)C(F)(F)F.O=C(O)C(F)(F)F,-19.05%
12,Cc1ccc(NC2CCN(C(=O)c3c(C)noc3C)CC2)nn1,4.919%
13,COc1ccccc1C(=O)N1CCN(C(=O)CCn2ccnc2)CC1,1.871%
14,O=C1CCCc2[nH]c(=O)c(C(=O)N(CC3CCCCC3)C3CC3)cc21,-8.56%
15,CCNC(=O)c1ccc(N2CCCC(c3nccn3C(C)C)C2)nc1 (centres undefined),-0.11%
16,CCOC1COC2(CCN(c3ccccn3)CC2)C1.O=C(O)C(F)(F)F (centres undefined),106.9%
17,CN(C)S(=O)(=O)NCc1cccnc1Oc1ccccc1,-16.22%
18,COCCSc1ccc(C(C)NC(=O)Nc2cn[nH]c2)cc1 (centres undefined),-2.849%
19,CN(C)CCCn1ccnc1C1CCCN(c2cc(N)ncn2)C1 (centres undefined),-5.782%
20,Cc1nn(CC(C)C)c(N(C)C)c1CNCc1cc2ccccc2[nH]1,5.6%
21,Cc1nc(NC2CCCC2)cc(C2CCN2C(=O)c2ccccn2)n1 (centres undefined),140.6%
22,COCC1c2nnn(CC3CC3)c2CCN1C(=O)c1cnccn1 (centres undefined),-15.7%

row,SMILES,Percent Effect
1,Cc1nc(-c2ccc(F)cc2)nc2c1CCN(C(=O)CN(C)C)CC2,3.588%
2,Cc1ccc(C(=O)N2CC(C)(C)[C@@](C)(O)C2)cc1N1CCNC1=O,-5.477%
3,Cc1cc(C2CN(CC(=O)NCc3ccco3)CCO2)ccc1F (centres undefined),-9.058%
4,COc1c(C)cnc(CN2CCC(N(C)C(=O)C3CC3)CC2)c1C,110.7%
5,CN(CC(=O)N(C)C1CCCCC1)Cc1nc2c(cnn2C)c(=O)[nH]1,2.622%
6,Cc1nc(CN2CC[C@H](OCC3CC3)[C@@H]2Cc2cccnc2)cs1.O=C(O)C(F)(F)F.O=C(O)C(F)(F)F,110.4%
7,Cc1cncnc1C1CCN(CCO)CC1,125.7%
8,CC(=O)N1CCN(Cc2ccc(C)o2)CC2(CC(=O)N(C)C2)C1.O=C(O)C(F)(F)F (centres undefined),88.46%
9,N#Cc1ccc(OC2CCN(CC(=O)NCC3CCCO3)CC2)cc1 (centres undefined),1.578%
10,CC(C(=O)Nc1cccc(C(F)(F)F)c1)N(C)CCN1CCOCC1 (centres undefined),-13.73%
11,CCCc1nc(N(C)Cc2cnc(NC)nc2)c2cnn(C)c2n1,3.632%
12,COCCN1CCN(Cc2noc(C3CC3)n2)CC1C (centres undefined),-13.95%
13,CC(NC(=O)C1=NN(C)C(=O)CC1)c1ccc(Cl)cc1Cl (centres undefined),-11.2%
14,CCN1CCN(C2CCN(Cc3cc(C)on3)CC2)C1=O,-12.89%
15,Cc1cc(C(=O)Nc2cc(C3CC3)n[nH]2)c2c(C)nn(C)c2n1,94.33%
16,Cc1cccc(NC(=O)N2CCn3cnc(COCC4CC4)c3C2)c1,96.57%
17,COCC1CN(C(=O)Cc2ccc(F)cc2)Cc2ccnn2C1 (centres undefined),27.63%
18,CC(C)OCC(=O)Nc1ccc(Oc2ccc3c(c2)OCO3)nc1,77.43%
19,CN(Cc1c[nH]nc1-c1ccc(F)cc1F)Cc1nccn1C,-2.031%
20,CC(Cn1ccnc1)NC(=O)N1CCN(Cc2cccs2)CC1 (centres undefined),97.63%
21,Cc1ccccc1N1CCCN(C(=O)CC2CN(C(C)C)CCO2)CC1 (centres undefined),116.5%
22,Cc1ccc(C(=O)NCCC2CCN(C)CC2)cc1N(C)S(C)(=O)=O,-13.52%

row,SMILES,Percent Effect
1,CN(Cc1ccc2c(c1)OCO2)Cc1cscn1,9.115%
2,NC(=O)C1CN(Cc2c[nH]cn2)CCN(C2CCOCC2)C1 (centres undefined),-9.995%
3,COCc1cc(CC2(NC3CCN(C)CC3)COC2)no1,4.63%
4,CN(c1ncc(S(N)(=O)=O)s1)C1CCc2ccccc21 (centres undefined),0.8223%
5,CC(C)OCCC(=O)Nc1cccc(N2CCN(CC3CC3)CC2)c1,-21.21%
6,CC(O)CN1CCC(CN(C)Cc2ccc(C#N)cc2)CC1 (centres undefined),-6.641%
7,Cn1c(SCC2OCCc3ccccc32)n[nH]c1=O (centres undefined),-11.92%
8,Cc1cc(-c2ccncc2)ccc1OCC(N)=O,-1.496%
9,CN(CCCNC(=O)NCc1ccncc1)CC(F)(F)F,-10.78%
10,Cl.O=C(NC1CCCC1)c1ccnc(C2CCNCC2)c1,105.6%
11,CN(Cc1ccco1)C(=O)CN1C(=O)c2ccccc2C1=O,72.08%
12,c1ccc(-c2noc3c2CN(CC2CC2)CC3)cc1,5.665%
13,COc1cccc(CNC(=O)c2nc3c(o2)CN(C(=O)N(C)C)C3)c1,-21.04%
14,O=C1CCC2(CCCN(C(=O)Cc3cccs3)C2)N1 (centres undefined),-20.18%
15,COc1nc(C)c(C(=O)N2CCN(c3ncccc3C)CC2)s1,-23.23%
16,CCC(Nc1nc(C2CCCC2)nc2c1cnn2C)c1ccncc1 (centres undefined),11.81%
17,COCC(=O)N1CCC2(CC1)NC(=O)c1ccccc12.Cl,-6.733%
18,CCN(C(=O)COC)C(c1cccnc1)c1ccc2c(c1)CCO2 (centres undefined),2.856%
19,Cc1cc(C)n(CC2CN(Cc3nnsc3Cl)CCO2)n1 (centres undefined),2.291%
20,CN(Cc1cc(Br)cn1C)C(=O)c1cscn1,4.085%
21,Cc1noc(CNc2ccccc2CC(=O)N(C)C)n1,-7.553%
22,CN1CCOC(CNC(=O)CCc2cc(F)ccc2F)C1 (centres undefined),5.661%

row,SMILES,Percent Effect
1,COc1ccc2c(c1)CC(NCCCn1cc(C)cn1)CC2 (centres undefined),28.69%
2,O=C(c1ccnnc1)N1C[C@H](Oc2cccnc2)[C@H]2OCCC[C@H]21,-6.406%
3,Cc1ccc(C(=O)NCCC2CN(C3CCCC3)CCO2)c(C)c1 (centres undefined),105.7%
4,O=C(CCCc1ccc(F)cc1)N1C[C@@H](CN2CCOCC2)[C@@H](CO)C1,-13.37%
5,Cc1ccsc1C(=O)N1CC(C(=O)N2CCCC2)C2(CCOCC2)C1 (centres undefined),-0.2023%
6,CCOCCN1CCc2cncnc2C1,24.85%
7,Cc1ccc(CN2CCCC3(CCN(Cc4ccc(C)o4)C3)C2)o1 (centres undefined),14.2%
8,COc1cc(CNCCNC(=O)c2ccc(O)cc2)ccc1SC,-8.251%
9,CCCc1nnc(N2CCN(c3ccccc3OCC)CC2)o1,99.15%
10,CC(O)CC(C)(C)CNC(=O)NCc1cccc(-n2ccnc2)c1 (centres undefined),13.1%
11,CN1CCN(Cc2cccnc2)C(=O)C12CCN(CC1CCOC1)CC2.O=C(O)C(F)(F)F.O=C(O)C(F)(F)F.O=C(O)C(F)(F)F (centres undefined),-19.27%
12,COc1ccc(C(C)=O)c(OCC(=O)NC(C)c2ccc(F)cc2)c1 (centres undefined),9.317%
13,CC(C)N(C)Cc1cnc2n1CCN(Cc1cccc(F)c1)C2.O=C(O)C(F)(F)F.O=C(O)C(F)(F)F,118.2%
14,Cc1ccc(C(=O)N2CCC3(CCC(=O)N(CCN(C)C)C3)CC2)nc1,13.38%
15,COCCN1CCN(CC(=O)N(C)Cc2ccsc2)CC1,-3.337%
16,c1ccc(NCc2cn3c(n2)CN(Cc2nccs2)CC3)nc1,0.03801%
17,Cc1cc(CN2CCN(C(=O)c3sccc3C3CC3)CC2)no1,143.4%
18,COc1ccc(OC)c(C2CCN(Cc3nc(C)n4ccccc34)C2)c1 (centres undefined),11.21%
19,CC(C)c1cc(NCC2(CO)CCCC2)ncn1,7.781%
20,O=C(c1cc[nH]n1)N1CCC(Nc2cccnn2)CC1,4.355%
21,COc1cc(C)nc(N2CCN(C(=O)c3ccccc3C)CC2)n1,2.606%
22,CN(Cc1ccco1)C(=O)CN1CCCC1Cn1cncn1 (centres undefined),107%

row,SMILES,Percent Effect
1,Cc1oncc1S(=O)(=O)N1CCCC(C)(Cc2ccc3c(c2)OCO3)C1 (centres undefined),-3.14%
2,CC(C)NC(=O)C[C@@H]1CCNC[C@@H]1Cc1cc(-c2ccccn2)on1,-9.264%
3,Cc1ncc(CNC(=O)c2oc3ccccc3c2CN(C)C)s1,-2.973%
4,Clc1ccc(-c2cnc(CNC3CCc4ncnn4C3)o2)cc1 (centres undefined),-3.633%
5,O=C(Nc1ccc2c(c1)OCCO2)c1ccc(=O)[nH]n1,99.56%
6,Cc1noc2nc(C3CC3)c(Cl)c(C(=O)O)c12,111.5%
7,CCN(CC)CCCN1CCN(c2nc(C)cnc2C)CC1,20.67%
8,CN(C)C(C(=O)NCC1(N(C)C)CCOCC1)c1ccccc1F (centres undefined),-12.63%
9,COC(=O)C(C)(C)NC(=O)C1CC(=O)N(CC2CC2)C1 (centres undefined),110.1%
10,N#Cc1cccnc1N1CCCN(C(=O)CCn2cncn2)CC1,103.6%
11,Cc1cccc(-c2noc(CN3CCn4c(nnc4C4CC4)C3)n2)c1,-14.41%
12,Cc1cc(=O)[nH]c(SC(C)C(=O)N2CCC(NS(C)(=O)=O)CC2)n1 (centres undefined),-6.463%
13,COCC1CC2(CCNCC2)CN1Cc1csc(C)n1.O=C(O)C(F)(F)F.O=C(O)C(F)(F)F (centres undefined),-1.413%
14,CCc1nccn1C1CCCN(C(=O)c2ccc3c(c2)OCO3)C1 (centres undefined),0.5679%
15,Cc1cc(C[S+]([O-])CC(=O)NCc2cccs2)no1 (centres undefined),-0.248%
16,CCC(C#N)NC(=O)c1ccc(Oc2cccnc2)cc1 (centres undefined),-3.415%
17,Cn1cnc(S(=O)(=O)NCC2(O)CCOc3ccccc32)c1 (centres undefined),-16.89%
18,CC(C)(C)OC(=O)NCC1CCN(C(=O)c2ccccc2O)CC1,15.84%
19,Cc1nc(C(NC(=O)C2CCCC2)c2ccccc2F)no1 (centres undefined),-17.79%
20,Cc1ccc(CN2CCc3[nH]nc(C(=O)N4CCNC(=O)C4)c3C2)s1.O=C(O)C(F)(F)F,-6.156%
21,Cc1cc(NC(=O)NCCc2cccnc2)n(C)n1,-22.8%
